# Reference: PubChem BioAssay AID686978 (National Center for Advancing Translational Sciences (NCATS), 2013)
# In all, about 420,000 compounds went through this assay and about 64,000 (15%) were called active. Not shown: some 27% with an inconclusive outcome. The list is a sample of the results. Values without a mark were called inactive. Calls follow the shape of the dose curve; as a rule, active = well fitted inhibition curve with a large enough effect; inconclusive = small, poorly fitted or top-dose-only effect; inactive = flat fitted curve, though single readings scatter.
# Experiment: qHTS for Inhibitors of human tyrosyl-DNA phosphodiesterase 1 (TDP1): qHTS in cells in absence of CPT; also: nearly all actives have a fitted effect of over 55% in size
# Settings: DT40 Tdp1-/- hTDP1 cells, no CPT, ATP luminescence, 48 h; activity change, negative = growth inhibition: at 46.2 µM (top of the series)
# Procedure, shortened: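 DT40 Tdp1-/-;hTDP1 cells, no CPT (DMSO vehicle only), 400 cells/well; compounds pin-transferred; ≥48 hr, 37 °C; CellTiter-Glo 30 min RT dark, luminescence read.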
# % is scaled to controls: 0 for no effect and ±100 for the full control effect; potency is read from the fitted curve at half-maximal effect.
Compound,Potency,"activity change, negative = growth inhibition [%]"
O=C(Nc1ccc(S(=O)(=O)Nc2nccs2)cc1)c1cc(-c2ccncc2)nc2ccccc12,–,28.4
Cc1ccc(CNC(=O)COc2ccc(S(=O)(=O)NC(C)C)cc2)cc1,–,-10.9
O=C1[C@@H]2C(c3cccnc3)=NO[C@@H]2C(=O)N1c1ccc(Cl)cc1Cl,–,-44.3
CC1(C)CC2CC(C)(CN2c2ncnc3ccc(Br)cc23)C1 (configuration not stated),3.26 µM (active),–
Cc1ccc(-c2c[n+](CC(=O)Nc3ccccc3)c3n2CCC3)cc1,11.6 µM (active),–
Cc1ccc(/C=N/NC(=O)C2=NNC(c3ccccc3)(c3ccccc3)C2)c(O)c1,4.11 µM (active),–
COc1cccc(-n2cc(C(=O)O)c3ccccc3c2=O)c1,–,-8.51
CC(Cc1ccccc1)C(=O)N(C)Cc1ccccc1 (configuration not stated),–,-13.9
CCOc1ccccc1NC(=O)CCn1cnnn1,–,-0.862
CCS(=O)(=O)c1ccc(C(=O)NC)c(Cl)c1Cl,–,2.49
O=C(NCCc1c[nH]c2ccccc12)C1CCN(Cc2ccc(Br)cc2)CC1,16.4 µM (active),–
CC(C)Oc1ccc(C(=O)NC(C)(C)CO)cc1,–,-14.9
CS(=O)(=O)Nc1ccccc1N=C(c1ccccc1)c1ccccc1,–,-23.1
Cc1cc2nc(-c3ccc(F)cc3)c(Cc3ccsc3)n2c(C)c1Br,11.6 µM (active),–
CNC(=O)n1ccc(C(=O)N2CCCCC2)n1,–,-13.1
OC(COc1ccc(CN2CCSCC2)cc1)CN1CCCCC1 (configuration not stated),–,-22.4
CCCCCCC(=O)Nc1nc(C)c(-c2csc(Nc3cccc(OC)c3)n2)s1,16.4 µM (active),–
COc1ccc(C(C#N)N2N=C(C)CC2(C)C)cc1 (configuration not stated),–,-4.56
COc1ccc(NC(=O)CCNS(=O)(=O)c2ccc3c(c2)c(=O)n(C)c(=O)n3C)cc1OC,–,-28
Cc1ccc(NC(=O)Cn2nnc3sc4c(c3c2=O)CCC(C)C4)cc1 (configuration not stated),–,-79.2
CNCCCOc1cc2nc(N3CCCN(C)CC3)nc(NC3CCN(C)CC3)c2cc1OC,–,-29.4
CNS(=O)(=O)c1ccc(NC(=O)C2CC(=O)N(c3ccc(Cl)cc3)C2)cc1 (configuration not stated),–,-25.9
CCOc1ccccc1CNC(=O)C1CCCN(S(=O)(=O)c2ccc3c(ccn3C)c2)C1 (configuration not stated),16.4 µM (active),–
Cc1ccc(Cl)cc1NC(=O)CCC(=O)N1CC(C)Sc2ccccc21 (configuration not stated),18.4 µM (active),–

Compound,Potency,"activity change, negative = growth inhibition [%]"
Cc1ccccc1Nc1nnc(SCC(=O)c2cc3ccccc3o2)s1,–,-103
COC1=C/C(=C/c2c(N)n3nc(CC(=O)N4CCOCC4)sc3nc2=O)C=CC1=O,–,-9.01
CN[C@@H]1[C@@H](O)[C@@H](O[C@@H]2[C@H](O)[C@H](O[C@H]3OC(CN)=CC[C@H]3N)[C@@H](N)C[C@H]2N)OCC1(C)O (some centres not stated),–,-2.47
O=C1/C(=C/c2cccs2)CCc2ccccc21,–,-26.7
Cc1c(C(=O)O)nnn1-c1nonc1N,–,0.48
O=C(c1ccc(Cl)cc1)n1nc(-c2cccnc2)nc1NCc1ccc(F)cc1,–,-17.7
Clc1nc(NC2CCCC2)nc(N2CCOCC2)n1,–,-27.4
CC(C)=NN1C(=O)c2ccccc2NC1(C)C,–,-4.65
Cc1cc(N/N=C/c2ccccc2F)c2ccccc2n1,–,-12.4
CCOC(=O)[C@]12CCCC=C1N(CCC1=CCCCC1)C(=O)[C@H](CC(=O)N1CCCCC1)C2,5.17 µM (active),–
COc1ccc(OC)c(CCNC(=O)CCCn2c(=O)c3cccn3c3cccnc32)c1,20.6 µM (active),–
O=C(NCCCN1CCOCC1)c1cnn2c(-c3ccccc3)cc(-c3ccccc3)nc12,20.6 µM (active),–
COc1ccc(C2COC(=O)C2=N)c(NC(=O)c2ccccc2)c1 (configuration not stated),–,-28.1
CCN(CCO)C(=S)Nc1cc(C(=O)OC)ccc1C(=O)OC,–,-16.3
CCOC(=O)/C(C#N)=C/c1cn(CCC(=O)O)nc1-c1ccc(Br)cc1,–,-6.75
Cc1ccc(S(=O)(=O)n2nc(OC(=O)C(C)(C)C)cc2N)cc1,–,-29.9
Cc1ccc(C(=O)NNC(=O)OC(C)(C)C)c(Cl)c1,–,-5.16
NC1=NC(=O)C2(COC(c3ccccc3Cl)OC2)S1 (configuration not stated),–,0.828
CCOc1ccc(C2/C(=C(/O)c3ccc4c(c3)CC(C)O4)C(=O)C(=O)N2CCCn2ccnc2)cc1 (configuration not stated),–,-4
O=C(Nc1ccc2oc(-c3ccc(O)c(Br)c3)nc2c1)c1cc2ccccc2o1,–,-8.41
O=C(NC1CCCC1)C1CCN(C(=O)Nc2cccc(Cl)c2)CC1,–,0.869
COc1ccc(NS(=O)(=O)c2ccc(NC(C)=O)cc2)cc1OC,6.51 µM (active),–
CCCCNC(=O)C1(O)c2ccccc2NC(=O)N1c1ccc(Cl)cc1 (configuration not stated),–,0.754
